GLP-1R agonist = qHTS of GLP-1 Receptor Agonists; 380,000 compounds, 0.007% hits; HEK293 GLP-1R CRE-luciferase, luminescence, 4-6 h; cells express a hypersensitive GLP-1R form; Glucagon-like peptide 1 receptor (Homo sapiens), P43220; Potency, µM (doses to about 45.6 µM), inactives show at the top dose activation, usual class: activators; AID 624172, 2012; also: % of control where 0% means no effect
12-LOX inh = Primary qHTS assay for inhibitors of human arachidonate 12S-lipoxygenase (ALOX12): Round 2. Polyunsaturated fatty acid lipoxygenase ALOX12 (Homo sapiens), P18054. purified 12hLO, xylenol orange hydroperoxide absorbance. Potency, µM (titrated, usually from 108 µM), inactives show at the highest dose activity change, negative = inhibition, actives largely listed as inhibitors. 580,000 compounds, 1.1% hits; also: % is scaled to controls: 0 for no effect and ±100 for the full control effect
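Purified human 12hLO (150 nM final) in 25 mM Hepes, 0.01% Triton X-100, pH 7.0 was preincubated 15 min at room temperature with compound. Then 40 uM arachidonic acid was added, 30 min. Hydroperoxide was read by Fe-XO absorbance ratio 573/405 nm.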
GLS inh = qHTS for Inhibitors of Glutaminase (GLS); GLS enzymatic activity, qHTS titration; Potency, µM (titrated, usually from 45.5 µM), without a hit: at the highest dose activity change, negative = inhibition, most hits filed as inhibitors; 410,000 compounds, 0.21% hits; AID 624170, 2012; also: % is scaled to controls: 0 for no effect and ±100 for the full control effect
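Read-out is an Amplex red fluorescence increase coupled through glutamate oxidase and HRP, measured before and after 30 min room-temperature incubation. hKGA is in 45 mM KH2PO4 (pH 8.2) with 0.02% Tween-20; glutamine added as 1mM solution.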
PTHR1 ag = qHTS for PTHR1 Agonists: Primary Screen | HEK293 GP2 PTHR1 cells, GloSensor cAMP luminescence, 1 h | Parathyroid hormone/parathyroid hormone-related peptide receptor (Homo sapiens), Q03431 | 410,000 compounds, 0.075% hits | Potency, µM (series often up to 115 µM), for the others: at the top dose activation, hits mostly activators; also: nearly all actives have a fitted effect of over 55% in size
Target sequence (Q03431 whole entry, looked up): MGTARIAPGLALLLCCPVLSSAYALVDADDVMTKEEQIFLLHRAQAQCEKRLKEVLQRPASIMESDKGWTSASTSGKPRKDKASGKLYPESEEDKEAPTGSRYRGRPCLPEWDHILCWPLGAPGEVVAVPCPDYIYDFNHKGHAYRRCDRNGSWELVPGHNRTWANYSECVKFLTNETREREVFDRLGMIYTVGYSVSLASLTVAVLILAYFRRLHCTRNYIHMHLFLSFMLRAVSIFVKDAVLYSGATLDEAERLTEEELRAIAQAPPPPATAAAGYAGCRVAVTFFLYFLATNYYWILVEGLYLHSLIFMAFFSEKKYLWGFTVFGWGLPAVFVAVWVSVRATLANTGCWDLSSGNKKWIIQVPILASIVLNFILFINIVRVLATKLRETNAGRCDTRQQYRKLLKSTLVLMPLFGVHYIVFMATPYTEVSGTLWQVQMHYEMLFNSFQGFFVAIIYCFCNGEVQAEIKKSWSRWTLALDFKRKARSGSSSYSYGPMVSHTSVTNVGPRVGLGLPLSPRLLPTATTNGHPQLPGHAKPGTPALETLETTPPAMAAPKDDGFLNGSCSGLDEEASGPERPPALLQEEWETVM
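HEK-293-derived GP2 cells expressing PTHR1 and a GloSensor cAMP reporter, 3,000/well, plated overnight, given luciferin plus IBMX (each 0.5 mM as added) for 1 h at 37 °C, then compound for 1 h at 37 °C. Luminescence was read after 15 min at room temperature.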
Glioma ERSR ind = qHTS for Inducers of the Endoplasmic Reticulum Stress Response (ERSR) in Human Glioma: qHTS. U87-MG GRP78 promoter luciferase reporter, 16 h. Potency, µM, for the others: at the highest dose activation, actives largely listed as activators. 420,000 compounds, 0.02% hits; also: series mostly up to about 76 µM; % of control where 0% means no effect; nearly all actives have a fitted effect of over 35% in size
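Stably transfected U87-MG human glioma cells carrying a GRP78-based luminescent sensor were seeded at 1000 cells/well, pin-dosed with compounds and incubated 16 h. Luciferase reagent was then added, and end-point luminescence was read after 10 min at room temperature.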
GLP1R inv ag = qHTS of GLP-1 Receptor Inverse Agonists (Inhibition Mode). 410,000 compounds, 1.6% hits. Glucagon-like peptide 1 receptor (Homo sapiens), P43220. Potency, µM (highest dose often 38.3 µM), for inactives: top-dose activity change, negative = inhibition, usual class: inhibitors. HEK293 GLP-1R CRE-luciferase, luminescence, 24 h; GLP-1R form is constitutively active; also: % is scaled to controls: 0 for no effect and ±100 for the full control effect; nearly all actives have a fitted effect of over 55% in size
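Seeding at 200 cells/uL, 12 h culture, 24 hr compound treatment, then luciferase reagent and a luminescence read; cells are HEK293 stably expressing a constitutively active GLP-1R plus cAMP-responsive luciferase.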
* = called active by the depositor; i = inactive; ? = inconclusive; · = not tested or not shown; [ ] = remark or other dose. The list is not random: actives were taken first. Their share in the collection is about 2.3%. Calls follow the shape of the dose curve; as a rule, active = well fitted curve in the direction sought with a large enough effect; inconclusive = small, poorly fitted or top-dose-only effect, or another doubt; inactive = no such curve, though single readings can be large; an effect the other way counts as inactive or inconclusive. Potency is read from the fitted curve at half-maximal effect.

SMILES	GLP-1R agonist	12-LOX inh	GLS inh	PTHR1 ag	Glioma ERSR ind	GLP1R inv ag
Nc1nccnc1C(=O)NCC#Cc1ccccc1	·	39%	·	·	·	·
Cc1ccc(N/N=C/c2ccc(N3CCOCC3)cc2)cc1C	-4%	8.9µM*	26%	-2%[57.5 µM]	2%	16%
O=C(Nc1ccccc1C(=O)N1CCCC1)C1CC(=O)N(c2ccccc2)C1 (configuration not stated)	·	-3%	·	·	·	·
COc1ccc(S(=O)(=O)N2CCCCCC2)cc1NC(=O)Cc1cccc(C(F)(F)F)c1	8%	7%	2%	-18%	-6%	10µM*
O=C(NCc1ccccc1)c1onc(CSc2ccc(Cl)cc2)c1C(=O)NCC1CC1	0%	-3%	-3%	i	-4%	?
O=C(NCCc1c[nH]c2ccc(F)cc12)C1CCN(c2nc(Cl)nc3nc[nH]c23)CC1	·	0%	·	·	·	·
CN(CC(=O)Nc1ccc2c(c1)OCO2)Cc1cccs1	·	-7%	·	·	·	·
Cc1[nH]c(SC(C)C(=O)Nc2cccc(S(=O)(=O)N3CCCCC3)c2)nc1Cc1ccccc1 (configuration not stated)	·	3%	·	·	·	·
N#C/C(C(=O)Nc1ccc(Cl)cc1)=C(/S)Nc1ccccc1	1%	1.8µM*	26%	i	-14%	?
CCCCn1c(-c2sccc2C)n[nH]c1=S	5%	40µM*	11%	i	-1%	?
Cc1onc(-c2ccccc2Cl)c1C(=O)Nc1nnc(-c2ccc(Br)cc2)s1	-7%	8%	-6%	-75%	-4%	10µM*
N=c1n(CCN2CCCCC2)c2ccccc2n1CC(=O)c1cccs1	2%	1%	0%	i	-5%	5.6µM*
C=CCn1c(N2CCN(c3ccccc3)CC2)nc2c1c(=O)[nH]c(=O)n2C	·	9%	·	·	·	·
O=[N+]([O-])c1cc2ncccc2c2ncccc12	2%	-13%	-4%	i	-2%	3.2µM*
N#C/C(=C/c1ccccc1Cl)c1nc2ccccc2c(=O)[nH]1	·	0%	3%	i	-2%	-9%
CCCCCn1nc(C(=O)NCC(=O)Nc2cccc(C)c2C)c2ccccc2c1=O	·	3%	·	·	·	·
CCOc1ncccc1C(=O)N1CCN(c2cc(Cl)ccc2C)CC1	?	5%	4%	-4%	-3%	1µM*
O=C(C1CCN(Cc2ccc(Cl)cc2)CC1)N1CCN(C(c2ccccc2)c2ccccc2)CC1	-4%	?	4%	i	-2%	4µM*
COc1cccc(C(=O)N2CCC3(CC2)NC(=O)N(c2ccc(F)cc2)N3)c1OC	·	4µM*	·	·	·	·
CN(C)CCCN(Cc1ccccc1)C(=S)Nc1ccc(F)c(Cl)c1	1%	0%	0%	i	-5%	1.8µM*
COc1cccc(-c2nc(-c3cc4ccccc4o3)cs2)c1OC	·	-24%	·	·	·	·
CNC(=S)N/N=C/C1=CCC2CC1C2(C)C (configuration not stated)	6%	?	3%	-10%	-4%	?
CCOC(=O)c1cccc(NC(=O)CC2C(=O)N(c3ccc(Cl)cc3)C(=O)N2C2CCCC2)c1 (configuration not stated)	·	?	2%	-54%	0%	13µM*
COc1cc2oc(=O)c(CC(=O)NCc3ccc4c(c3)OCO4)c(C)c2cc1OC	·	-10%	·	·	·	·
O=C(COc1ccc(Cl)cc1Br)NC(=O)NC1CCCC1	2%	-26%	-4%	-31%	1%	10µM*
SMILES	GLP-1R agonist	12-LOX inh	GLS inh	PTHR1 ag	Glioma ERSR ind	GLP1R inv ag
O=[N+]([O-])c1ccc(NN=Cc2cccc([N+](=O)[O-])c2)cc1	13%	?	-20%	-14%	9%	?
Cc1ccc(CN(C)C(=O)C2CCN(c3ccc(C(F)(F)F)cn3)CC2)c(C)c1	·	-33%	·	·	·	·
COc1ccc(Cl)cc1C(=O)N1CCC2(CC1)NC(=O)N(c1ccccc1)N2	·	1.8µM*	·	·	·	·
CS(=O)(=O)Nc1cccc(-c2nccc(-n3ccnc3)n2)c1	·	22µM*	·	·	1%	·
COCCNc1nc2c(c(=O)n(Cc3ccccc3F)c(=O)n2C)n1C	8%	0%	16µM*	i	-2%	-7%
O=C(O)CCC(=O)Nc1ccc(Cc2ccc(NC(=O)CCC(=O)O)c(O)c2)cc1O	2%	-5%	1.4µM*	i	-5%	-1%
N#C/C(=C/c1ccc(F)cc1)S(=O)(=O)c1ccccc1	1%	0%	0%	i	-1%	9%
O=C(Nc1nc2ccccc2[nH]1)c1ccc(OC(F)F)cc1	9%	-11%	-1%	-26%	-10%	?
O=C(NCc1ccncc1)c1cc(-c2ccc(F)cc2)nc2ccccc12	·	4%	·	·	·	·
Cc1nn(CCc2nc(-c3ccco3)cs2)c2[nH]c(=O)cc(C(F)(F)F)c12	1%	7.9µM*	17%	0%[57.5 µM]	-1%	5%
COc1ccc(C(=O)C2CCN(CC(=O)NCc3ccccc3)CC2)cc1	8%	-20%	-2%	-16%	-3%	-21%
CCOC(=O)c1c(-c2ccccc2)oc2ccc(O)c(CN3CCN(C)CC3)c12	15%	?	-9%	-22%	-4%	3.2µM*
C#CCN(C(=O)c1cc(COc2ccc(C)c(C)c2)on1)C1CCCCC1	9%	2%	12%	-32%	-4%	10µM*
Cc1ccc(NS(=O)(=O)c2cc(Br)cc3c2N(C(=O)C2CC2)CC3)cc1C	·	-12%	1%	-21%	-4%	?
COc1ccc(-c2cc(=O)c3c(O)c(OC)c(OC)c(OC)c3o2)cc1OC	·	·	·	·	-5%	·
Cn1cccc1/C=N/n1c(-c2ccc(C(C)(C)C)cc2)n[nH]c1=S	13%	25µM*	?	i	6%	?
CC(C)(C)NC(=O)C(=O)NC(=O)c1c(F)cccc1Cl	4%	i	-11%	i	-3%	-5%
CCCCn1c(=O)[nH]c(=O)c2c1nc(CSc1nnnn1CC(C)C)n2CC	·	-13%	·	·	·	·
CCCCCCCCCCCCCCCC(O)C[N+](C)(C)CCO (configuration not stated)	-2%	16µM*	-21%	i	-9%	?
CCN(CC)CCCNC(=O)c1ccc2c(Cl)c3c(nc2c1)CCCC3	7%	-18%	-18%	8%	-3%	4.5µM*
COc1ccc(-c2noc(CCCC(=O)N3CCN(c4cc(C)ccc4C)CC3)n2)cc1	13%	?	5%	-92%	-1%	-6%

High-throughput results as filed in PubChem.
